Assay results taken from PubChem BioAssay AID1619 (SRMLSC, 2009).
Screen size: about 220,000 compounds; about 830 (0.38%) were called active.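 Rule for the calls: active = compound inhibiting the enzyme by more than half at any dose during confirmatory dose-response retesting; inconclusive = strong single-dose inhibitors picked by rank but not retested; inactive = the rest.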 Not all results are given here. Entries with a potency or affinity are not part of this list.

target: Leucine aminopeptidase (Plasmodium falciparum (isolate 3D7)) (UniProt Q8IL11); experiment: P. falciparum M17LAP inhibitors, primary screen, biochemical, fluorogenic H-Leu-NHMec substrate, 1536-well (AID 1619); conditions: recombinant M17LAP, H-Leu-NHMec fluorogenic kinetic assay; at 30 µM; hits give high values;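 note: plate controls were full reaction with DMSO carrier for no effect and no enzyme background for full effect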
Sequence (Q8IL11 whole entry, looked up): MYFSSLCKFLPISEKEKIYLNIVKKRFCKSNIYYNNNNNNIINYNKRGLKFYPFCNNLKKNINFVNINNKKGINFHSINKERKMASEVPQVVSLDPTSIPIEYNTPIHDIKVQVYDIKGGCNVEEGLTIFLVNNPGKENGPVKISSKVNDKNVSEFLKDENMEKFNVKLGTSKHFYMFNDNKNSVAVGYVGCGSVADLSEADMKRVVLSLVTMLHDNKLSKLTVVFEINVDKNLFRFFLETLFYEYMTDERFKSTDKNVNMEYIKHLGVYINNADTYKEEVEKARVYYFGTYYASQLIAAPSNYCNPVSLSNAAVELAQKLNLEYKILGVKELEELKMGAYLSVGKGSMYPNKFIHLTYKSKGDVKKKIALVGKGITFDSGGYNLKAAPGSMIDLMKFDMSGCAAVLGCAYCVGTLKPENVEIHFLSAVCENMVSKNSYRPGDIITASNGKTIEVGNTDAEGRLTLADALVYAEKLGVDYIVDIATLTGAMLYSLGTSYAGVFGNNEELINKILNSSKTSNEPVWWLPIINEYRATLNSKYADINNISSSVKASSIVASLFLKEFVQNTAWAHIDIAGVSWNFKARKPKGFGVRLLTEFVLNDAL

inhibition, inactive:
COc1ccc(C(=O)COC(=O)C2CCC(=O)N2)cc1 (stereo unspecified) -3.64%, Cc1ccc2nc(SCCC(=O)O)cc(C)c2c1 43.9%, Nc1nc(-c2ccccc2Br)cs1 -3.14%, Cc1cc(C)nc(Nc2n[nH]c(-c3ccccc3Br)n2)n1 -2.55%, CC(C)CC(C(=O)O)N1C(=O)[C@@H]2[C@H](C1=O)[C@@H]1C[C@H]2C(Br)C1Br (stereo partly specified) 42.5%, Cc1[nH]n(-c2ncc(-c3ccccc3)s2)c(=O)c1C(c1ccc(Cl)cc1)C(C#N)C#N (stereo unspecified) 21.9%, Cc1[nH]n(-c2ncc(-c3ccccc3)s2)c(=O)c1C(c1ccc(Br)cc1)C(C#N)C#N (stereo unspecified) 6.12%, O=C(COC(=O)Cc1c[nH]c2ccccc12)Nc1ccccc1 0.86%, CC(C)(C)c1ccc(C(=O)C2CCCN(C(=O)C3CCOCC3)C2)cc1 (stereo unspecified) -15.1%, O=C(CN1CCC(n2nnc3cc(C(F)(F)F)ccc32)CC1)N1CCc2ccccc21 10.6%, COc1ccc(CCNC(=O)CN2C(=O)c3ccccc3S2(=O)=O)cc1 34.7%, Cc1ccc(CSCCNC(=O)CN2C(=O)c3ccccc3S2(=O)=O)cc1 46.9%, O=C(CN1C(=O)c2ccccc2S1(=O)=O)NCCC1=CCCCC1 43.9%, O=C(CN1C(=O)c2ccccc2S1(=O)=O)Nc1ccccc1C(=O)NCc1ccco1 23.5%, CC(C)(C)SCCNC(=O)CN1C(=O)c2ccccc2S1(=O)=O 32.2%, Cc1ccc(SCCNC(=O)CN2C(=O)c3ccccc3S2(=O)=O)cc1 54.1%, Cc1ccc(N(C(C)C(=O)O)S(=O)(=O)c2c(C)[nH]c(=O)[nH]c2=O)cc1 (stereo unspecified) 3.87%, c1ccc(Cn2nnc3c(N4CCc5ccccc54)ncnc32)cc1 -4.35%, CCCNC(=O)NS(=O)(=O)c1cnccc1Sc1ccc(Cl)c(Cl)c1 9.08%, Cc1ccc(NC(=O)Cn2cccc2C2=NC(c3ccccc3)CO2)cc1C (stereo unspecified) -6.31%, COC(=O)CSc1nc2cc3c(cc2cc1C)OCO3 -14.1%, Cc1c(Br)ccc(NC(=O)CCN2C(=O)C3C4CCC(C4)C3C2=O)c1C (stereo unspecified) 15.8%, Cc1cc(NC(=O)CCN2C(=O)C3C4CCC(C4)C3C2=O)cc(C)c1Br (stereo unspecified) 3.99%, O=C(NCc1ccccn1)C(=O)N/N=C/c1ccc2c(c1)OCO2 9.75%, Nc1nc2c(s1)CC(c1ccccc1)CC2 (stereo unspecified) 18.1%, COc1ccc(C2CC(=O)c3sc(NC(C)=O)nc3C2)cc1 (stereo unspecified) -0.56%, Nc1nc2c(s1)C(=O)CCC2 12.6%, COc1ccc(Nc2ncc3c(n2)CC(c2ccc(OC)cc2)CC3=O)cc1 (stereo unspecified) 0.52%, CCCC(=O)Nc1nnc(SCC(=O)Nc2ccc3c(c2)OCCO3)s1 -3.46%, Nc1nc(SCC(=O)Nc2ccc3c(c2)OCO3)n[nH]1 4.7%, CCc1c(C)nc(SCC(=O)Nc2ccc(Br)cc2)[nH]c1=O 19.5%, O=C(CSc1ncn(-c2ccccc2)n1)Nc1ccc2c(c1)OCCO2 27.7%, CC(C)C(=O)Nc1nnc(SCC(=O)Nc2ccc3c(c2)OCO3)s1 14.7%, Cc1cc(=O)[nH]c(SCC(=O)Nc2ccc3c(c2)OCCO3)n1 36.2%, Cc1csc(SCC(=O)Nc2ccc3c(c2)OCCO3)n1 -1.69%, CC(C)c1nc(SCC(=O)Nc2ccc3c(c2)OCCO3)n[nH]1 20.1%, CCc1nc(SCC(=O)N2CCN(c3ccccc3)CC2)c2c(=O)n(C)c(=O)n(C)c2n1 3.46%, O=C(Nc1ccc(S(=O)(=O)NCc2ccco2)cc1)C1CCCCC1 2.33%, CC(=O)c1sc(NC(=O)CCOc2ccccc2)nc1C -0.71%, CCN1CCN(C(=O)CN(C)S(=O)(=O)c2ccc(Cl)cc2)CC1 -6.75%, CC(C)CNC(=O)C1CCN(c2ccc(S(=O)(=O)N3CCOCC3)cc2)CC1 -3.46%, CSc1nc(Cc2ccccc2)nc2ccccc12 0.06%, COc1ccc2c(c1)c(C(=O)N/N=C/c1cccc(O)c1)c(C)n2C 11.1%, COc1ccc2c(c1)c(C(=O)N/N=C/c1ccc(OC)c(OC)c1)c(C)n2C -4.74%, COCCNC(=O)CN(c1ccccc1OC)S(C)(=O)=O 6.69%, CC(=O)Nc1ccc(NC(=O)/C=C/c2ccccc2)cc1 -5.95%, COc1cccc(OCCCCN2CC(C)OC(C)C2)c1 (stereo unspecified) 8.69%, O=C1OCCC1Sc1nc2cc(Cl)ccc2s1 (stereo unspecified) 11.7%, CSc1nc2cc(Cl)ccc2s1 -8.15%, Cc1cc(C(F)(F)F)nc(SCC(=O)NC2CC3CCC2C3)n1 (stereo unspecified) 4.48%, O=C(N/N=C/c1cccc(O)c1)c1ccc(COc2cccc3cccnc23)cc1 3.53%, CC(Nc1ccc(Br)cc1)C(=O)N/N=C/c1ccccc1OCc1ccccc1 (stereo unspecified) -9.93%, COc1cccc(/C=N/NC(=S)Nc2cccc(C(=O)O)c2)c1O 44.2%, COc1ccc(NC(C)C(=O)N/N=C/c2ccccc2OCc2cccc(Br)c2)cc1 (stereo unspecified) 3.79%, O=C(N/N=C/c1ccncc1)c1ccc(COc2cccc3cccnc23)cc1 8.86%, Cc1ccccc1NC(C)C(=O)N/N=C/c1ccccc1OCc1cccc(Br)c1 (stereo unspecified) -0.47%, CC1(C)CC2CC(C)(CN2/C=C2/CCCCC2=O)C1 (stereo unspecified) 16.8%, CCC1S/C(=N/N=C/c2ccco2)N(c2ccc(F)cc2)C1=O (stereo unspecified) 5.93%, O=[N+]([O-])c1cccc2ccc(/C=C/c3ccc(C(F)(F)F)cc3)nc12 5.36%, Cc1cc(N=Cc2c(O)n(-c3ccc(C)c(C)c3)c(=O)c3ccccc23)no1 -34.1%, COc1ccc(OCC(=O)OC(C)CN2CCOCC2)cc1 (stereo unspecified) 4.55%
